According to PubChem BioAssay (NCI):
This is part of a sample that, as a whole, favours compounds with a hit. Of some 79,000 tested, about 15% had one in any assay. Activity calls are given as the source filed them. Rule as the data show it: active = growth inhibition above about 70%; inactive = the rest.

Experiments:
[1] = NCI Yeast Anticancer Drug Screen. Data for the rad52 strain (AID 147);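 also: 0% = growth of vehicle-treated control cultures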; conditions: S. cerevisiae rad52 mutant growth inhibition, stronger effect = higher value
Method in brief: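 DNA repair-defective yeast; compound exposure; growth scored against vehicle controls.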

[2] = NCI Yeast Anticancer Drug Screen. Data for the wt1 strain (AID 149);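 also: 0% = growth of vehicle-treated wt1 cultures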; conditions: S. cerevisiae wt1 strain (SPY 50644) growth inhibition, stronger effect = higher value
Method in brief: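 wt1 strain grown with compound or vehicle; inhibition taken from the growth difference.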

[3] = NCI Yeast Anticancer Drug Screen. Data for the rad50EPP+ strain (AID 151);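 also: 0% = growth of vehicle-treated control cultures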; conditions: S. cerevisiae rad50 mutant strain, stronger effect = higher value
Method in brief: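 rad50EPP+ yeast treated with test compounds. Readout: growth vs vehicle control.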

[4] = NCI Yeast Anticancer Drug Screen. Data for the mgt1 strain (AID 153); conditions: S. cerevisiae mgt1 mutant growth inhibition, stronger effect = higher value
Method in brief: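 Growth inhibition relative to vehicle controls was scored for the mgt1 yeast strain after compound exposure.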

[5] = NCI Yeast Anticancer Drug Screen. Data for the rad50 strain (AID 155);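 also: 0% = growth of vehicle-only cultures of the same strain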; conditions: S. cerevisiae rad50 strain growth inhibition, stronger effect = higher value
Method in brief: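 DNA repair mutant yeast, compound exposure, growth read-out; inhibition is taken relative to vehicle.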

[6] = NCI Yeast Anticancer Drug Screen. Data for the mec2-1 strain (AID 157); conditions: S. cerevisiae mec2-1 strain, stronger effect = higher value
Method in brief: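 Growth inhibition is read against vehicle-treated controls after compound exposure of the mec2-1 yeast strain, which is defective in DNA damage repair or cell cycle control.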

[7] = NCI Yeast Anticancer Drug Screen. Data for the rad14 strain (AID 159);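 also: 0% = growth of vehicle-treated control cultures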; conditions: S. cerevisiae rad14 strain growth inhibition, stronger effect = higher value
Method in brief: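 DNA repair-defective yeast, compound-exposed; % growth inhibition derived by comparison with vehicle-treated controls.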

[8] = NCI Yeast Anticancer Drug Screen. Data for the sgs1 mgt1 strain (AID 161);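 also: 0% = growth of cultures given vehicle only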; conditions: S. cerevisiae sgs1 mgt1 strain, stronger effect = higher value
Method in brief: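 Compounds are added to genetically altered yeast, and growth is compared with cultures given vehicle alone to give percent inhibition.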

[9] = NCI Yeast Anticancer Drug Screen. Data for the CLN2oe strain (AID 163);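 also: 0% = growth of vehicle-only control cultures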; conditions: S. cerevisiae CLN2oe strain, stronger effect = higher value
Method in brief: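 Compound-treated yeast; growth vs vehicle ctrl = % inhibition. Genetically altered strain (cell-cycle control).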

[10] = NCI Yeast Anticancer Drug Screen. Data for the cln2 rad14 strain (AID 165);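 also: 0% = growth equal to vehicle treated cultures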; conditions: S. cerevisiae cln2 rad14 strain, stronger effect = higher value
Method in brief: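 Growth inhibition, relative to vehicle-treated controls, is the read-out. The test organism is a yeast strain with defined genetic alterations, cln2 rad14.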

[11] = NCI Yeast Anticancer Drug Screen. Data for the bub3 strain (AID 167); conditions: S. cerevisiae bub3 mutant strain, stronger effect = higher value
Method in brief: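 In this screen, a yeast mutant lacking normal mitotic checkpoint function is challenged with compound. Relative growth versus vehicle gives the inhibition value.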

[12] = NCI Yeast Anticancer Drug Screen. Data for the wt2 strain (AID 169);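 also: 0% = growth of vehicle-treated yeast cultures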; conditions: S. cerevisiae wt2 strain growth inhibition, stronger effect = higher value
Method in brief: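 Compound exposure of yeast; growth compared with vehicle controls; inhibition reported.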

[13] = NCI Yeast Anticancer Drug Screen. Data for the mlh1 strain (AID 171);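 also: 0% = growth of vehicle-treated control cultures of the same strain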; conditions: S. cerevisiae mlh1 strain growth inhibition, stronger effect = higher value
Method in brief: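 Compounds are applied to a genetically altered yeast strain, and its growth is compared with that of vehicle-treated cultures to give percent inhibition.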

[14] = NCI Yeast Anticancer Drug Screen. Data for the sgs1 strain (AID 173);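 also: 0% = growth of vehicle-only control cultures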; conditions: S. cerevisiae sgs1 mutant, stronger effect = higher value
Method in brief: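 Compounds applied to genetically altered yeast; growth compared with vehicle-treated cultures to give % inhibition.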

[15] = NCI Yeast Anticancer Drug Screen. Data for the mlh1 rad18 strain (AID 175); conditions: S. cerevisiae mlh1 rad18 strain growth inhibition, stronger effect = higher value
Method in brief: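 Cells of a genetically altered yeast strain, deficient in DNA damage repair, were treated with compound. Their growth was then compared with that of vehicle-treated cultures to give inhibition.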

[16] = NCI Yeast Anticancer Drug Screen. Data for the rad18 strain (AID 177); conditions: S. cerevisiae rad18 mutant growth inhibition, stronger effect = higher value
Method in brief: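 Compounds are applied to a repair-deficient yeast strain, and growth is compared with that of vehicle-treated cultures to give percent inhibition.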

[17] = at 5.0 µM (retest, dose inferred, filed as 0.5)
[18] = at 50.0 µM (retest, dose inferred, filed as 5.0)

Measured: growth inhibition

CC1=CCC(C(C)(C)c2ccc(O)cc2)CC1 (stereo not given)
inactive: [1]; at 1.2 µM 4% | [1]; at 3.7 µM -12% | [1]; at 11.0 µM -11% | [2]; at 1.2 µM -16% | [2]; at 3.7 µM -18% | [2]; at 11.0 µM -39% | [3]; at 1.2 µM -10% | [3]; at 3.7 µM -4% | [3]; at 11.0 µM -25% | [3]; at 33.0 µM 27% | [4]; at 1.2 µM 35% | [4]; at 3.7 µM 10% | [4]; at 11.0 µM -23% | [5]; at 1.2 µM -6% | [5]; at 3.7 µM -8% | [5]; [17] 35% | [5]; at 11.0 µM -26% | [5]; [18] 65% | [6]; at 1.2 µM -20% | [6]; at 3.7 µM -19% | [6]; [17] 52% | [6]; at 11.0 µM -40% | [7]; at 1.2 µM -8% | [7]; at 3.7 µM -18% | [7]; at 11.0 µM -39% | [8]; [17] 7% | [9]; at 1.2 µM 15% | [9]; at 3.7 µM 19% | [9]; at 11.0 µM -17% | [10]; [17] 37% | [11]; at 1.2 µM 7% | [11]; at 3.7 µM 4% | [11]; [17] 39% | [11]; at 11.0 µM -4% | [12]; at 1.2 µM -41% | [12]; at 3.7 µM -24% | [12]; at 11.0 µM -44% | [13]; at 1.2 µM 10% | [13]; at 3.7 µM 9% | [13]; at 11.0 µM -10% | [14]; at 1.2 µM 2% | [14]; at 3.7 µM -17% | [14]; at 11.0 µM -28% | [15]; [17] 32% | [15]; [18] 63% | [16]; at 1.2 µM -6% | [16]; at 3.7 µM -7% | [16]; at 11.0 µM -5%
active: [1]; at 33.0 µM 96% | [1]; at 100.0 µM 97% | [2]; at 33.0 µM 97% | [2]; at 100.0 µM 98% | [3]; at 100.0 µM 78% | [4]; at 33.0 µM 97% | [4]; at 100.0 µM 97% | [5]; at 33.0 µM 96% | [5]; at 50.0 µM 91.8% | [5]; at 100.0 µM 97% | [6]; at 33.0 µM 93% | [6]; [18] 73% | [6]; at 50.0 µM 93.5% | [6]; at 100.0 µM 98% | [7]; at 33.0 µM 97% | [7]; at 100.0 µM 98% | [8]; [18] 97% | [9]; at 33.0 µM 97% | [9]; at 100.0 µM 97% | [10]; [18] 98% | [11]; at 33.0 µM 96% | [11]; [18] 97% | [11]; at 100.0 µM 97% | [12]; at 33.0 µM 93% | [12]; at 100.0 µM 97% | [13]; at 33.0 µM 96% | [13]; at 100.0 µM 98% | [14]; at 33.0 µM 96% | [14]; at 100.0 µM 97% | [15]; at 50.0 µM 91.8% | [16]; at 33.0 µM 96% | [16]; at 100.0 µM 97%

NNC(=S)Nc1cccc(Cl)c1
inactive: [1]; at 1.2 µM -16% | [1]; at 3.7 µM -26% | [1]; at 11.0 µM -16% | [1]; at 33.0 µM 6% | [2]; at 1.2 µM -8% | [2]; at 3.7 µM -8% | [2]; at 11.0 µM -14% | [2]; at 33.0 µM 14% | [3]; at 1.2 µM -29% | [3]; at 3.7 µM -28% | [3]; at 11.0 µM -31% | [3]; at 33.0 µM -55% | [3]; at 100.0 µM -47% | [4]; at 1.2 µM -18% | [4]; at 3.7 µM -19% | [4]; at 11.0 µM 20% | [4]; at 33.0 µM 68% | [5]; at 1.2 µM -33% | [5]; at 3.7 µM -36% | [5]; [17] 58% | [5]; at 11.0 µM -20% | [5]; at 33.0 µM 27% | [5]; [18] 58% | [6]; at 1.2 µM -54% | [6]; at 3.7 µM -41% | [6]; [17] 63% | [6]; at 11.0 µM -40% | [6]; at 33.0 µM -5% | [6]; [18] 58% | [7]; at 1.2 µM -27% | [7]; at 3.7 µM -25% | [7]; at 11.0 µM -28% | [7]; at 33.0 µM 26% | [8]; [17] 9% | [9]; at 1.2 µM 0% | [9]; at 3.7 µM 15% | [9]; at 11.0 µM -3% | [9]; at 33.0 µM 3% | [10]; [17] 66% | [11]; at 1.2 µM -12% | [11]; at 3.7 µM -9% | [11]; [17] 31% | [11]; at 11.0 µM -9% | [11]; at 33.0 µM 35% | [12]; at 1.2 µM -27% | [12]; at 3.7 µM -23% | [12]; at 11.0 µM -25% | [12]; at 33.0 µM 8% | [13]; at 1.2 µM -6% | [13]; at 3.7 µM -17% | [13]; at 11.0 µM -8% | [13]; at 33.0 µM 45% | [14]; at 1.2 µM -18% | [14]; at 3.7 µM -22% | [14]; at 11.0 µM -8% | [14]; at 33.0 µM 32% | [15]; [17] 40% | [15]; [18] 54% | [16]; at 1.2 µM -17% | [16]; at 3.7 µM -11% | [16]; at 11.0 µM -6% | [16]; at 33.0 µM 24%
active: [1]; at 100.0 µM 79% | [2]; at 100.0 µM 86% | [4]; at 100.0 µM 97% | [5]; at 50.0 µM 76% | [5]; at 100.0 µM 92% | [6]; at 50.0 µM 78.6% | [6]; at 100.0 µM 91% | [7]; at 100.0 µM 95% | [8]; [18] 97% | [9]; at 100.0 µM 71% | [10]; [18] 96% | [11]; [18] 95% | [11]; at 100.0 µM 90% | [12]; at 100.0 µM 87% | [13]; at 100.0 µM 95% | [14]; at 100.0 µM 89% | [15]; at 50.0 µM 75.1% | [16]; at 100.0 µM 88%
